About 250 (13%) of roughly 1,900 compounds were called active. Not shown: some 4% with an inconclusive outcome.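 Rule for the calls: active = fitted curve reaches 40% rescue activity at or below the top valid dose, in every test run; inconclusive = test runs disagree, some active and some inactive; inactive = every run misses the threshold or moves the wrong way.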 A selection follows. A call without a number means that no potency is given here. Potency and affinity values are given separately.
Experiment: suppressors of statin myotoxicity in myotubes, dose response, cell-based, C2C12 myotubes, ATP luminescence, cherry pick (AID 624405);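 note: myotubes are challenged with simvastatin at 10 µM to lower ATP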
Conditions: C2C12 myotubes + simvastatin, 48 h, scaled: DMSO wells 0, geranylgeraniol wells 100; series mostly up to 19.5 µM

Q: With `C/C=C/c1ccc2c(c1)O[C@@H](CN(C)C(=O)NC1CCCCC1)[C@@H](C)CN([C@@H](C)CO)S2(=O)=O` as the molecule, how does the outcome read?
A: inactive

Q: Which outcome does the source give for `O=C(O)CC(c1ccccc1)n1cccc1` (configuration not stated) here?
A: inactive

Q: Which outcome does the source give for `O=C(CN1CCN(C(=O)c2ccco2)CC1)Nc1cc(C(F)(F)F)ccc1Cl` here?
A: inactive

Q: Which outcome does the source give for `COc1ccc(NC(=O)Nc2ccc3c(c2)C(=O)N([C@H](C)CO)C[C@H](C)[C@H](CN(C)Cc2ccc(C(F)(F)F)cc2)OCCCC[C@@H](C)O3)cc1` here?
A: inactive

Q: Which outcome does the source give for `CCn1ncc(Br)c1C(=O)Nc1cc(C(=O)OC)ccc1C(=O)OC` here?
A: inactive

Q: Which outcome does the source give for `O=C(C[C@@H]1CC[C@H]2[C@@H](COC[C@@H](O)CN2Cc2ccc(Oc3ccccc3)cc2)O1)Nc1nccs1` here?
A: inactive

Q: For `O=C(C[C@@H]1CC[C@@H]2[C@H](COC[C@H](O)CN2Cc2ccc(C(F)(F)F)cc2)O1)NCCc1ccccc1`, which outcome is on record?
A: inactive

Q: With `O=C(C[C@H]1CC[C@H]2[C@@H](COC[C@@H](O)CN2Cc2ccc(Oc3ccccc3)cc2)O1)N1CCCCC1` as the molecule, how does the outcome read?
A: inactive

Q: For `O=C(C[C@H]1CC[C@H]2[C@@H](COC[C@H](O)CN2Cc2ccc(Oc3ccccc3)cc2)O1)N1CCCCC1`, which outcome is on record?
A: inactive

Q: Which outcome does the source give for `CC(C)NC(=O)Nc1cccc2c1O[C@H](CN(C)Cc1ccc(-c3ccccc3)cc1)[C@@H](C)CN([C@@H](C)CO)C2=O` here?
A: inactive

Q: For `Cc1ccc(S(=O)(=O)NCCN=C(CN2CCCC2)NS(=O)(=O)c2ccc(C)cc2)cc1`, which outcome is on record?
A: inactive

Q: For `CC(=O)OC1CC(n2ccc(NC(=O)c3ccccc3)nc2=O)OC1CO` (configuration not stated), which outcome is on record?
A: inactive

Q: For `COc1ccc2oc(=O)cc(CN3CCN(Cc4ccc(OC)c(OC)c4OC)CC3)c2c1`, which outcome is on record?
A: inactive

Q: With `C[C@@H]1CN([C@@H](C)CO)C(=O)Cc2cc(N(C)C)ccc2O[C@H]1CN(C)Cc1ccc2c(c1)OCO2` as the molecule, how does the outcome read?
A: inactive

Q: For `O=c1c2ccccc2ncn1Cc1nc2ccccc2s1`, which outcome is on record?
A: inactive

Q: For `COc1ccc(Cc2nc(C(=O)Nc3ccc(OC)cc3)cs2)cc1`, which outcome is on record?
A: inactive

Q: With `C[C@@H]1CCCCO[C@@H](CN(C)C(=O)Nc2cccc3ccccc23)[C@@H](C)CN([C@@H](C)CO)C(=O)c2cc(NS(=O)(=O)c3ccc(Cl)cc3)ccc2O1` as the molecule, how does the outcome read?
A: inactive

Q: For `COc1cccc(C#Cc2ccc3c(c2)O[C@H](CN(C)C(=O)c2ccccn2)[C@H](C)CN([C@H](C)CO)S3(=O)=O)c1`, which outcome is on record?
A: inactive

Q: For `Cc1ccc(S(=O)(=O)N(C)c2ccc(C(=O)O)cc2)cc1`, which outcome is on record?
A: inactive

Q: Which outcome does the source give for `CCC1(C)Cc2c(sc3nc(NN)n(C)c(=O)c23)CO1` (configuration not stated) here?
A: inactive

Q: Which outcome does the source give for `C[C@H]1CN([C@@H](C)CO)C(=O)c2cc(C3=CCCCC3)cnc2O[C@H]1CN(C)Cc1ccccc1F` here?
A: inactive

Q: For `C[C@@H]1CN([C@@H](C)CO)C(=O)c2cc(C#CC3CCCCC3)cnc2O[C@H]1CN(C)S(=O)(=O)c1ccc(F)cc1`, which outcome is on record?
A: inactive

Q: For `C[C@@H]1CN([C@H](C)CO)C(=O)Cc2cc(NC(=O)CCCCCC(=O)Nc3ccccc3N)ccc2O[C@H]1CN(C)Cc1ccc(Oc2ccccc2)cc1`, which outcome is on record?
A: inactive

Q: With `C[C@H]1CN([C@@H](C)CO)C(=O)Cc2cc(NC(=O)CCCCCC(=O)Nc3ccccc3N)ccc2O[C@@H]1CN(C)Cc1ccc(Oc2ccccc2)cc1` as the molecule, how does the outcome read?
A: inactive

Q: With `O=C(c1ccco1)N(Cc1ccco1)c1ccc(O)cc1` as the molecule, how does the outcome read?
A: inactive

Q: For `C[C@H]1CCCCO[C@H](CN(C)S(=O)(=O)c2ccc(Cl)cc2)[C@@H](C)CN([C@@H](C)CO)C(=O)c2cc(NS(C)(=O)=O)ccc2O1`, which outcome is on record?
A: inactive

Q: For `COCCNC(=O)CSc1nc2ccccc2c2nc(C)nn12`, which outcome is on record?
A: inactive

Q: For `C[C@H](CO)N1C[C@H](C)[C@@H](CN(C)Cc2ccc(-c3ccccc3)cc2)Oc2ccc(NC(=O)Cn3cnnn3)cc2CC1=O`, which outcome is on record?
A: inactive

Q: Which outcome does the source give for `C[C@@H]1CN([C@@H](C)CO)C(=O)c2cc(C#Cc3ccc(F)cc3)cnc2O[C@H]1CN(C)C(=O)c1ccccc1F` here?
A: inactive

Q: Which outcome does the source give for `COc1ccc(S(=O)(=O)Nc2ccc3c(c2)C(=O)N([C@H](C)CO)C[C@H](C)[C@H](CN(C)Cc2ccc(Cl)c(Cl)c2)OCCCC[C@@H](C)O3)cc1` here?
A: inactive

Q: For `CN1C(=O)c2cc(NC(=O)c3cscn3)ccc2OC[C@H]2O[C@H](CC(=O)NCc3ccc(Cl)c(Cl)c3)CC[C@H]21`, which outcome is on record?
A: inactive

Q: For `COc1ccc(S(=O)(=O)Nc2ccc3c(c2)CC(=O)N([C@H](C)CO)C[C@@H](C)[C@H](CN(C)Cc2ccc(Cl)c(Cl)c2)O3)cc1`, which outcome is on record?
A: inactive

Q: Which outcome does the source give for `CC(C)(Oc1ccc(Cl)cc1)C(=O)NCc1ccco1` here?
A: inactive

Q: Which outcome does the source give for `CN1CCN(c2ccc(NC(=S)NC(=O)c3cccc4c(Br)cccc34)cc2)CC1` here?
A: inactive

Q: Which outcome does the source give for `C[C@@H]1CCCCO[C@@H](CN(C)C(=O)Nc2ccc(C(F)(F)F)cc2)[C@H](C)CN([C@@H](C)CO)C(=O)c2cc(NC(=O)c3ccccc3)ccc2O1` here?
A: inactive

Q: With `Cc1ccc(S(=O)(=O)N(C)C[C@H]2Oc3ccc(NC(=O)Cc4ccccc4)cc3CC(=O)N([C@@H](C)CO)C[C@@H]2C)cc1` as the molecule, how does the outcome read?
A: inactive

Q: With `C[C@@H]1CCCCO[C@H](CN(C)S(=O)(=O)c2ccc(Cl)cc2)[C@@H](C)CN([C@@H](C)CO)C(=O)c2cc(NS(C)(=O)=O)ccc2O1` as the molecule, how does the outcome read?
A: inactive

Q: With `COc1ccc(C(=O)c2ccc(OC)cc2O)c(O)c1` as the molecule, how does the outcome read?
A: inactive

Q: Which outcome does the source give for `C[C@H]1CN([C@@H](C)CO)C(=O)Cc2cc(NC(=O)CCCCCC(=O)Nc3ccccc3N)ccc2O[C@@H]1CN(C)Cc1ccc(C(F)(F)F)cc1` here?
A: inactive

Q: Which outcome does the source give for `C[C@H](CO)N1C[C@H](C)[C@H](CN(C)Cc2ccc(C(F)(F)F)cc2)Oc2ccc(NC(=O)CCCCCC(=O)Nc3ccccc3N)cc2CC1=O` here?
A: inactive

Q: With `Cc1onc(-c2ccccc2)c1C(=O)OCC(=O)Nc1ccc2c(c1)OCO2` as the molecule, how does the outcome read?
A: inactive

Q: For `Cc1ccc(NC(=O)C(=S)NCc2ccco2)cc1`, which outcome is on record?
A: inactive

Q: Which outcome does the source give for `FC(F)(F)c1cccc(-c2nnc(-c3ccccc3)c(N3CCOCC3)n2)c1` here?
A: inactive

Q: For `Cc1ccc(Nc2cc(=O)[nH]c(=O)[nH]2)c(C)c1`, which outcome is on record?
A: inactive

Q: With `COCC(=O)N1C[C@H]2[C@@H](c3ccccc31)[C@@H](CO)N2Cc1ccc(OC)cc1` as the molecule, how does the outcome read?
A: inactive

Q: Which outcome does the source give for `CCCNC(=O)N(C)C[C@@H]1Oc2cc(-c3ccccc3)ccc2S(=O)(=O)N([C@@H](C)CO)C[C@@H]1C` here?
A: inactive

Q: Which outcome does the source give for `CC(C)NC(=O)Nc1ccc2c(c1)C(=O)N([C@@H](C)CO)C[C@H](C)[C@H](CN(C)Cc1ccccc1)O2` here?
A: inactive
